This is an account of results in PubChem BioAssay AID488794 (Sanford-Burnham Center for Chemical Genomics, 2010).

Usually inhibition stands for how much of the control response was suppressed.

Hit rate of the full screen: of about 1,000 compounds, about 550 (55%) were called active. So high a share suggests a set chosen from earlier hits. A selection follows. Values without a mark were called inactive. Rule as the data show it: active = inhibition above about 50%; inactive = the rest.

This assay can be described thus: yeast-expressed human NALP3 blockade, retest – luminescence, single concentration, confirmation (AID 488794). The settings on record: yeast expressing human NALP3, luminescence read-out; at 10 µM; active compounds read high.
In the case of `O=C1CSC(=S)N1c1ccc(O)cc1`, the inhibition is 59.4% (active).
The figure for `Cc1ccc(OCc2nc3ccccc3n2C)cc1` is 57.2% (active); for `CCc1cc(C(=O)Nc2nnc(C3CC3)s2)sc1C` it is 40.9%; for `O=C(Oc1c(-c2ccco2)oc2ccccc2c1=O)c1cccnc1` it is 68.5% (active).
For the molecule `CN(C)c1ccnc2sc(C(=O)c3ccccc3)c(N)c12`, the inhibition was 53.6% (active).
For the molecule `Cc1c(C(=O)N2CCCc3ccccc32)oc2ccccc12`, the inhibition is 47.9%.
The figure for `Nc1c(-c2cccc(Cl)c2)cnn1-c1cccc([N+](=O)[O-])c1` is 52.1% (active); for `CC(C)n1c(COc2ccccc2)nc2ccccc21` it is 47.7%.
Consider `Cc1ccc(CSc2nsc(C)c2C#N)cc1`, for which the inhibition is 48.2%.
The figure for `CCSc1nc2sc3c(c2c(=O)n1-c1ccc(C)cc1)CCN(C)C3` is 44.3%.
The figure for `O=C(Nc1ccc2oc(-c3ccccc3F)nc2c1)c1ccco1` is 71.3% (active); for `Oc1ccc(Br)cc1/C=N/Nc1ccccn1` it is 43.2%.
Consider `O=[N+]([O-])/C=C/c1ccc2c(ccn2Cc2ccccc2)c1`, for which the inhibition was 96.3% (active).
The figure for `CCCN(CC1CC1)C(=S)NC(=O)c1ccccc1Br` is 38.8%; for `Cc1ccc(O)c(NC(=O)c2cc(-c3ccco3)on2)c1` it is 63.7% (active).
For the molecule `CC(C)Sc1ncnc2c1cnn2-c1ccccc1`, the inhibition is 46.2%.
The figure for `COc1ccccc1C(=O)Nc1ccc(NC(=O)c2ccco2)c(C)c1` is 32.3%; for `O=C(Nc1ccccc1Cl)/C(Cl)=C(\Cl)S(=O)c1ccccc1` (stereo not given) it is 74.7% (active); for `Cc1cccc(NC(=S)NC(=O)c2ccc(Br)o2)c1` it is 65.7% (active).
The figure for `CCOC(=O)c1c(C)[nH]c(C(=O)COc2ccc3c(c2)OCO3)c1C` is 54.5% (active); for `Cc1cc(C(=O)COc2ccc(Br)cc2F)c(C)n1C1CC1` it is 49.4%.
The figure for `Oc1c(Cl)cc(Cl)c(Cl)c1Cc1c(O)c(Cl)cc(Cl)c1Cl` is 98.5% (active).
Consider `Cn1c(=O)c(C(=O)Nc2ncccn2)c(O)c2ccccc21`, for which the inhibition was 60.2% (active).
Regarding `Cn1c(=NC(=O)c2ccco2)sc2cccc(F)c21`, the inhibition is 34.1%.
The figure for `Cc1ccnc(Nc2nc3ccccc3s2)n1` is 27.6%; for `O=C(CSc1ccc(-c2ccc(-n3cccn3)cc2)nn1)Nc1ccc([N+](=O)[O-])cc1` it is 18.1%.
The figure for `CCCNc1ncnc2sc(C)c(C)c12` is 36.4%; for `Cc1ccc(-c2nn(C(C)(C)C)c3ncnc(N)c23)cc1` it is 63.2% (active); for `O=C(CSc1ncnc2c1oc1ccccc12)NC1CCCC1` it is 25.1%.
The figure for `O=[N+]([O-])c1c(NCCO)cc(Sc2nc3ccccc3s2)c2nonc12` is 48%.
